Drawing on PubChem BioAssay (EPA / NIEHS), this text covers outcome and AC50 for 13 compounds.

Experiment [1] concerns the target Retinoic acid receptor RXR-alpha (Homo sapiens) (UniProt P19793). As to the kind of experiment: OT_NURR1_NURR1RXRa_0480: Odyssey Thera (OT) 8-hour HEK293T Protein Complementation Assay for Nurr1/retinoid X receptor (RXR) (AID 2283385; active = hit-call score of the fitted dose curve at least 0.9, where 1 is the maximum). Summed up:
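Interaction of bait and prey reconstitutes a functional reporter, whose fluorescence was measured in HEK293T cells dosed with compound for 8 hours. Signal gain relative to DMSO defined the single endpoint.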

A short description of experiment [2]: BSK_3C_TissueFactor: BioMAP Diversity Plus: 3C Assay for Tissue Factor Biomarker Activity (AID 2282997). Conditions: BioMAP 3C HUVEC, tissue factor biomarker readout; actives raise or lower the signal. Summed up: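 HUVEC, 3C system, 24 h post-dose; Tissue Factor by ELISA; bidirectional fit vs DMSO baseline.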
A short description of experiment [3]: BSK_3C_uPAR: BioMAP Diversity Plus: 3C Assay for Urokinase-type plasminogen activator receptor (uPAR) Biomarker Activity (AID 2282998). Conditions: BioMAP 3C HUVEC, uPAR biomarker ELISA; actives raise or lower the signal. The method in brief: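 ELISA readout of uPAR on human vascular endothelium (umbilical vein primary cells), taken 24 h after chemical dosing. Increases and decreases are both fitted relative to DMSO vehicle.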
A general note: In an ELISA, binding on a coated surface is turned into a signal by an enzyme label.

Experiment [4] is described as follows: BSK_3C_VCAM1: BioMAP Diversity Plus: 3C Assay for Vascular cell adhesion molecule 1 (VCAM1) Biomarker Activity (AID 2282999). Conditions: BioMAP 3C HUVEC, VCAM1 ELISA, cytokine-stimulated; actives raise or lower the signal. The method in brief:
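HUVEC primary cells, 24 h compound exposure; VCAM-1 by ELISA; gain/loss of signal fitted bidirectionally vs DMSO baseline.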

Experiment [5] in a line: BSK_4H_Eotaxin3: BioMAP Diversity Plus: 4H Assay for Eotaxin 3 Biomarker Activity (AID 2283000).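 For outcome: CCL26 protein level quantified by ELISA in parallel with SRB cytotoxicity check.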 Conditions: primary human endothelial cells (HUVEC); actives raise or lower the signal. The method in brief:
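Readout is Eotaxin-3 (CCL26) level by ELISA in primary human umbilical vein endothelial cells harvested 24 h after chemical exposure; activity fitted in both directions against DMSO control.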

Experiment [6] is described as follows: BSK_3C_Proliferation: Cell Proliferation Assessment in the BioMAP Diversity Plus: 3C Assay (AID 2283006).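 For AC50: potency may reflect either rise or fall in cell number versus DMSO.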 Conditions: primary human endothelial cells (HUVEC). Summed up: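 Cells (human umbilical vein endothelial, sub-confluent) receive test chemical; after 48 h they are fixed in 10% trichloroacetic acid, stained with 0.1% SRB and read at 560 nm. Activity is referenced to DMSO, fitting increases and decreases.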

Read-out in experiment [7]: E-selectin (Homo sapiens) (UniProt P16581)
In words: BSK_3C_Eselectin: BioMAP Diversity Plus: 3C Assay for Eselectin Biomarker Activity (AID 2283015).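 For outcome: cell surface E-selectin protein quantified by ELISA 24 h after dosing.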 Conditions: primary human endothelial cells (HUVEC); actives raise or lower the signal. Summed up: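 HUVEC, 3C stimulation; compound exposure 24 h; E-selectin by ELISA; gain- or loss-of-signal fitted bidirectionally vs DMSO baseline.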

Read-out in experiment [8]: Interleukin-1 alpha (IL1a), IL1A (gene 3552)
In words: BSK_BE3C_IL1a: BioMAP Diversity Plus: BE3C Assay for Interleukin-1 alpha (IL1a) Biomarker Activity (AID 2283016). Conditions: primary human bronchial epithelial cells; actives raise or lower the signal. Summed up:
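Signal from IL-1a ELISA, taken 24 h after chemical dosing of human bronchial epithelial cells, is compared with DMSO as baseline using bidirectional curve fitting.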

Read-out in experiment [9]: Monocyte Chemoattractant Protein-1 (MCP1), CCL2 (gene 6347)
As to the kind of experiment: BSK_4H_MCP1: BioMAP Diversity Plus: 4H Assay for Monocyte Chemoattractant Protein-1 (MCP1) Biomarker Activity (AID 2283018). Particulars: primary human endothelial cells (HUVEC); actives raise or lower the signal. Summed up:
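Endothelial cells from umbilical vein were treated with test chemical, then after 24 h MCP-1 levels were quantified by ELISA; endpoint values came from bidirectional fitting with DMSO as baseline of activity.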

Read-out in experiment [10]: Human Leukocyte Antigen - DR isotype (HLADR), HLA-DRA (gene 3122)
As to the kind of experiment: BSK_3C_HLADR: BioMAP Diversity Plus: 3C Assay for Human Leukocyte Antigen - DR isotype (HLADR) Biomarker Activity (AID 2283019).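 For outcome: ELISA of cell-surface HLA-DR on HUVEC 24 h after dosing.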 Conditions: primary human endothelial cells (HUVEC); actives raise or lower the signal. Summed up:
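HUVEC, 3C stimulation, 24 h post-dose; HLA-DR by ELISA; bidirectional curve fit vs DMSO baseline; gain or loss of signal scored.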

Read-out in experiment [11]: Interleukin-8 (IL8), CXCL8 (gene 3576)
In words: BSK_3C_IL8: BioMAP Diversity Plus: 3C Assay for Interleukin-8 (IL8) Biomarker Activity (AID 2283020). Conditions: primary human endothelial cells (HUVEC); actives raise or lower the signal. Summed up:
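Endothelial primary cells of human umbilical vein origin are dosed with chemical; after 24 h the IL-8 biomarker is measured by ELISA, and concentration–response is fitted in both directions versus DMSO.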

Read-out in experiment [12]: Monokine induced gamma interferon (MIG), CXCL9 (gene 4283)
In words: BSK_3C_MIG: BioMAP Diversity Plus: 3C Assay for Monokine induced gamma interferon (MIG) Biomarker Activity (AID 2283021). Conditions: primary human endothelial cells (HUVEC); actives raise or lower the signal. Summed up: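 Endothelial primary cells (human umbilical vein) are dosed with test chemical in the 3C system. MIG levels are measured by ELISA at 24 h and fitted in both directions relative to DMSO.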

A short description of experiment [13]: BSK_3C_SRB: Viability Assessment in the BioMAP Diversity Plus: 3C Assay (AID 2283023).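 Note: cells read 24 h after compound dosing; fitted both ways against DMSO so a hit may be signal rise or drop.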 Particulars: primary human endothelial cells (HUVEC). The method in brief:
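HUVEC, 24 h post-dose; 10% TCA fix, 0.1% SRB stain, A560 nm. Bidirectional curve fit vs DMSO negative control.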

Read-out in experiment [14]: Matrix Metallopeptidase 1 (MMP1), MMP1 (gene 4312)
In words: BSK_BE3C_MMP1: BioMAP Diversity Plus: BE3C Assay for Matrix Metallopeptidase 1 (MMP1) Biomarker Activity (AID 2283024). Particulars: primary human bronchial epithelial cells; actives raise or lower the signal. The method in brief: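 MMP1 signal, measured by ELISA after a 24 h chemical exposure of human primary bronchial epithelial cells, is analysed with bidirectional fitting using DMSO as negative control.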

Experiment [15] is described as follows: BSK_4H_SRB: Viability Assessment in the BioMAP Diversity Plus: 4H Assay (AID 2283027).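 For AC50: curves fitted both ways versus DMSO so AC50 may be loss or gain.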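 Note: cells exposed to compound for 24 h before staining.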 Particulars: primary human endothelial cells (HUVEC). The method in brief: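 HUVEC, 24 h post-dose; 10% TCA fix, 0.1% SRB stain, A560 nm. Total protein = overt cytotoxicity, parallel to biomarker read. Bidirectional fit vs DMSO baseline.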
Experiment [16] can be described thus: BSK_BE3C_SRB: Viability Assessment in the BioMAP Diversity Plus: BE3C Assay (AID 2283028). Conditions: primary human bronchial epithelial cells. Summed up: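 Primary human bronchial epithelium; chemical dosing, 24 h; 10% TCA fix, 0.1% SRB stain, A560; bidirectional fit vs DMSO baseline.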
Read-out in experiment [17]: Monokine induced gamma interferon (MIG), CXCL9 (gene 4283)
In words: BSK_hDFCGF_MIG: BioMAP Diversity Plus: hDFCGF Assay for Monokine induced gamma interferon (MIG) Biomarker Activity (AID 2283063). Conditions: primary human foreskin fibroblasts; actives raise or lower the signal. The method in brief: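 Fibroblasts (human foreskin, primary) dosed, 24 h, MIG by ELISA; fit bidirectional vs DMSO.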

Read-out in experiment [18]: Matrix Metallopeptidase 1 (MMP1), MMP1 (gene 4312)
In words: BSK_hDFCGF_MMP1: BioMAP Diversity Plus: hDFCGF Assay for Matrix Metallopeptidase 1 (MMP1) Biomarker Activity (AID 2283064). Conditions: primary human foreskin fibroblasts; actives raise or lower the signal. Summed up: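 ELISA read-out of MMP1 from human foreskin fibroblasts (primary skin cells), 24 h post-dose. Gain or loss of signal was fitted bidirectionally versus DMSO negative control; cytotoxicity was checked by SRB in parallel cultures.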

Read-out in experiment [19]: E-selectin (Homo sapiens) (UniProt P16581)
In words: BSK_SAg_Eselectin: BioMAP Diversity Plus: SAg Assay for Eselectin Biomarker Activity (AID 2283091). Particulars: primary human HUVEC with PBMC; actives raise or lower the signal. The method in brief: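 E-selectin ELISA readout at 24 h post-dosing in human umbilical vein endothelial cell/PBMC co-culture; gain or loss of signal fitted relative to DMSO baseline.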

Read-out in experiment [20]: Interleukin-8 (IL8), CXCL8 (gene 3576)
In words: BSK_SAg_IL8: BioMAP Diversity Plus: SAg Assay for Interleukin-8 (IL8) Biomarker Activity (AID 2283094). Particulars: primary human HUVEC with PBMC; actives raise or lower the signal. Summed up: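 Chemicals were dosed onto a human endothelial–PBMC co-culture, and IL-8 was quantified by ELISA after 24 h. Both increases and decreases were fitted relative to DMSO.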

For orientation: AC50 means the concentration at which the activity in the assay is half-maximal.

Records with an inconclusive call do not appear. Calls of active or inactive are those of the source. Rule for the calls, unless noted: active = hit-call score of the fitted dose curve at least 0.9, where 1 is the maximum; inactive = score below 0.9.

Chain of Retinoic acid receptor RXR-alpha (Homo sapiens) (P19793 whole entry, looked up): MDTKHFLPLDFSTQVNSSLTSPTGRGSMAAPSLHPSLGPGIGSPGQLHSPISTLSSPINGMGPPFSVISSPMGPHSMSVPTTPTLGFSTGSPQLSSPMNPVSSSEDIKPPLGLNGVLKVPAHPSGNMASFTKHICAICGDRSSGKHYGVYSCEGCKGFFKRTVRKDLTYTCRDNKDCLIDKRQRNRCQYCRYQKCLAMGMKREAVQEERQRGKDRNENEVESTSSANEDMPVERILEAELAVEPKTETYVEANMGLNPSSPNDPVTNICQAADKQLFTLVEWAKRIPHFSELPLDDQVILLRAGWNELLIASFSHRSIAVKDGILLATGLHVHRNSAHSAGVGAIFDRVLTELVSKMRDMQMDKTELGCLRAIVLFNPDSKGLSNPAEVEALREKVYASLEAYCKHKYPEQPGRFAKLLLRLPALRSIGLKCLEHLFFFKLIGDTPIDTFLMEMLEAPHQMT
Chain of E-selectin (Homo sapiens) (P16581 whole entry, looked up): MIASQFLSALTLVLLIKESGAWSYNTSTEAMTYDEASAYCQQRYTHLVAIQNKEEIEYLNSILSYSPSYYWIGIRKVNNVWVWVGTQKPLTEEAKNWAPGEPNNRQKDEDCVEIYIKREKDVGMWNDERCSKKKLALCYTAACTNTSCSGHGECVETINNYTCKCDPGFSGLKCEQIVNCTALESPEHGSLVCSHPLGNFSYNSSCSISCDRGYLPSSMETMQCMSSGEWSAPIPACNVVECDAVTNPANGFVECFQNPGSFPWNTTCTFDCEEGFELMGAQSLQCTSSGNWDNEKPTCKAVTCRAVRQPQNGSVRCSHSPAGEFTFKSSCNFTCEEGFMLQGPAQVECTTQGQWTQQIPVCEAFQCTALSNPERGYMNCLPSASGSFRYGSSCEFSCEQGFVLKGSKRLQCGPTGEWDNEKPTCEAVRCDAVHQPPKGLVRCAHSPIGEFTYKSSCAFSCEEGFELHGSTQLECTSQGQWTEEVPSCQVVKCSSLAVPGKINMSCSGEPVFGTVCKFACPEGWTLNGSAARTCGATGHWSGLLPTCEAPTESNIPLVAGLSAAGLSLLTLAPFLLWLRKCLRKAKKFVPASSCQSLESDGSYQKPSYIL

For the compound `Cc1cc(O)cc(C)c1Cl`, the call in experiment [1] was inactive.

Regarding `CC(C)CC(=O)CC(C)CC(C)C` (stereo unspecified), the AC50 is 36 µM (active) in experiment [2]; 30.9 µM (active) in experiment [3]; 35.1 µM (active) in experiment [4]; 33.8 µM (active) in experiment [5]; 36.6 µM (active) in experiment [6]; 34.6 µM (active) in [7]. Moreover, the concentration at half-maximal activity (AC50) in experiment [8] is 31.5 µM (active); in experiment [9], 31.1 µM (active); in experiment [10] it was 35.3 µM (active); in experiment [13], 35.2 µM (active); in [14] it was 20 µM (active); in experiment [15], 33.7 µM (active). Besides, the outcome in [11], in experiment [12], in [16], in [17], in [18] and in experiment [19] was inactive. For the same compound, the outcome in [20] was inactive.

Consider `O=C(OCc1ccccc1)c1ccccc1`, for which, in [1], the result was inactive.

Consider `O=C(Oc1ccccc1)c1ccccc1`, for which the AC50 in experiment [1] was 75.8 µM (active).

For the compound `Sc1nc2ccccc2s1`, the AC50 in experiment [2] is 1.09 µM (active); in experiment [5], 3.97 µM (active); in experiment [8], 0.0847 µM (active). Besides, the outcome in experiment [3], in experiment [4], in [6], in experiment [7], in experiment [9] and in [10] was inactive. The result in experiment [11], in [12], in experiment [13], in experiment [14], in experiment [15] and in experiment [16] was inactive. For the same compound, the outcome in experiment [17], in experiment [18], in [19], in experiment [20] and in [1] was inactive.

Regarding `CCC(C)=NO`, the outcome in experiment [2], in [3], in experiment [4], in experiment [5], in experiment [6] and in [7] was inactive. Further, the result in experiment [8], in experiment [9], in experiment [10], in [11], in [12] and in experiment [13] was inactive. In addition, the result in experiment [14], in experiment [15], in experiment [16], in experiment [17], in experiment [18] and in [19] was inactive. In addition, the result in experiment [20] and in [1] was inactive.

For `CCCCCCC(O)CCCCCCCCCCC(=O)OC` (stereo unspecified), the result in experiment [2], in experiment [3], in experiment [4], in experiment [5], in [6] and in [7] was inactive. In addition, the result in experiment [8], in experiment [10], in [11], in experiment [12], in [13] and in experiment [15] was inactive. For the same compound, the result in experiment [16], in experiment [17], in [18], in experiment [19] and in [20] was inactive. Moreover, the half-maximal activity concentration (AC50) in [9] was 8.39 µM (active); in experiment [14] it was 3.22 µM (active).

Turning to `O=C(CC(C(=O)OC1CCCCC1)S(=O)(=O)O)OC1CCCCC1` (stereo unspecified), the outcome in experiment [1] was inactive.

Consider `COC(=O)/C=C\C(=O)OC`, for which the outcome in [2], in experiment [3], in [4], in experiment [5], in experiment [6] and in experiment [8] was inactive. The outcome in experiment [9], in experiment [10], in [11], in experiment [12], in [13] and in experiment [14] was inactive. Further, the outcome in experiment [15], in experiment [16], in [17], in experiment [18] and in experiment [20] was inactive. For the same compound, the AC50 in [7] was 13.6 µM (active); in experiment [19], 9.12 µM (active).

For the compound `COC(=O)[C@]1(C)CCC[C@@]2(C)[C@H]1CC=C1C=C(C(C)C)CC[C@@H]12`, the AC50 in [1] was 71.6 µM (active).

Take `O=C(C(=O)c1ccccc1)c1ccccc1`: the result in experiment [2], in [3], in experiment [4], in experiment [5], in [6] and in experiment [7] was inactive. In addition, the result in [8], in [9], in [10], in [11], in experiment [12] and in experiment [15] was inactive. Further, the result in experiment [16], in experiment [17], in [18], in experiment [19] and in experiment [20] was inactive. Also, the figures for the AC50 in experiment [13] and in experiment [14] were 0.194 µM (active) and 0.048 µM (active), respectively.

Consider `CCCCCCCCCC/C=C/C1CC(=O)OC1=O` (stereo unspecified), for which the outcome in [2], in [3], in experiment [4], in experiment [5], in experiment [6] and in experiment [7] was inactive. Besides, the outcome in experiment [9], in [10], in experiment [11], in [12], in experiment [13] and in experiment [14] was inactive. Moreover, the result in experiment [15], in experiment [16], in [17], in [18], in experiment [19] and in experiment [20] was inactive. Further, the AC50 in experiment [8] is 20 µM (active).

Regarding `CCCCCC[C@@H](O)C/C=C\CCCCCCCC(=O)O`, the result in [1] was inactive.
